The supplement of paper PMC11732987, “Enantioselective OTUD7B fragment discovery through chemoproteomics screening and high-throughput optimisation” (Communications Chemistry, 2025)

Tests used:
Assay in all cases: log2 ratio of Biotin-Ahx-Ub-VS probe labelling (fragment/DMSO); higher = less target engagement (more negative = stronger competition), active = hit call of the paper (q ≤ 0.05, log2 ratio ≤ -1)
Details in all cases: compound concentration: 200 uM; treatment time: 3 h
USP19 = biological target: T1, USP19 (UniProt O94966)
T1 sequence (whole entry): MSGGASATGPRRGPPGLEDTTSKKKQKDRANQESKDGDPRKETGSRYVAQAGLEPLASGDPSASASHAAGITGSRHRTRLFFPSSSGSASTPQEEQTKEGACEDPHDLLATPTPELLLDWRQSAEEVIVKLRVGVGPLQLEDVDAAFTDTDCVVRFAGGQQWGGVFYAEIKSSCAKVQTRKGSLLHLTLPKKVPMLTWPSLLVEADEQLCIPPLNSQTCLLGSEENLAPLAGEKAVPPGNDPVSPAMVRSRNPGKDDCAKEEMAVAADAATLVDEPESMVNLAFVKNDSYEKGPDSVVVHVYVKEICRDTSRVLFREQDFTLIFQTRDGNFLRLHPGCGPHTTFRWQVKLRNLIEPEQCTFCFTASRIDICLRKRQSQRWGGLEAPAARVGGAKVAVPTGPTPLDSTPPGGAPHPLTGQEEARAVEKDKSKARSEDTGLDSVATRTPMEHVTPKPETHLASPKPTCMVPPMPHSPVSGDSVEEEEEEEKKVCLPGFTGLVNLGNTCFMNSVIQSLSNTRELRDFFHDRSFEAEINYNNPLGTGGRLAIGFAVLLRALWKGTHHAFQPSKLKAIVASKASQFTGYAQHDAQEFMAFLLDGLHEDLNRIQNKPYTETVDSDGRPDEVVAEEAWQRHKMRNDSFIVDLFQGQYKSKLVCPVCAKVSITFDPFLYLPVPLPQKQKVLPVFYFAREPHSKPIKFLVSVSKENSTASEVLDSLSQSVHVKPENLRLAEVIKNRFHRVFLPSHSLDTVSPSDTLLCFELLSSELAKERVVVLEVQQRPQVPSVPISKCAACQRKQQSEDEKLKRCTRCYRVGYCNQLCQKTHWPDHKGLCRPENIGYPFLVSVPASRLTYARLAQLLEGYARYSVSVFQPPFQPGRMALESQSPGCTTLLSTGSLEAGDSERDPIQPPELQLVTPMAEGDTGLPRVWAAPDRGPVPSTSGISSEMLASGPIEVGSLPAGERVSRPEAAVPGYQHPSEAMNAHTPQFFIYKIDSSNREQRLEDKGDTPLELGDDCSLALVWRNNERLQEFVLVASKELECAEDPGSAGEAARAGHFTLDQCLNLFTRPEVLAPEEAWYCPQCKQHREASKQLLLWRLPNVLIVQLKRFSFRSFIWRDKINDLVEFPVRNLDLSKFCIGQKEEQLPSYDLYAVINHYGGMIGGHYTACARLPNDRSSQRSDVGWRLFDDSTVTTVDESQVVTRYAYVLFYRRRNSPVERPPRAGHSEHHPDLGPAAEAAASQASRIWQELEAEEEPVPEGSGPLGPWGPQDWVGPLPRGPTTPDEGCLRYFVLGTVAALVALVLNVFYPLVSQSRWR
Procedure, shortened: (§1)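 HEK293T lysate in Tris/CHAPS/IGEPAL buffer with protease inhibitors (495 µg per sample) was given fragment at 200 µM or vehicle for 3 h, in triplicate. It then received Biotin-Ahx-Ub-VS at 0.5 µM final for 1 h. Labelled DUBs were NeutrAvidin-enriched, digested with LysC and trypsin, and run by diaPASEF LC-MS/MS. Values are average log2 fragment/vehicle ratios by unpaired t-test on global-median-normalised Spectronaut quantities of proteins with ≥2 unique peptides.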

USP22 = biological target: T2, USP22 (UniProt Q9UPT9)
T2 sequence (whole entry): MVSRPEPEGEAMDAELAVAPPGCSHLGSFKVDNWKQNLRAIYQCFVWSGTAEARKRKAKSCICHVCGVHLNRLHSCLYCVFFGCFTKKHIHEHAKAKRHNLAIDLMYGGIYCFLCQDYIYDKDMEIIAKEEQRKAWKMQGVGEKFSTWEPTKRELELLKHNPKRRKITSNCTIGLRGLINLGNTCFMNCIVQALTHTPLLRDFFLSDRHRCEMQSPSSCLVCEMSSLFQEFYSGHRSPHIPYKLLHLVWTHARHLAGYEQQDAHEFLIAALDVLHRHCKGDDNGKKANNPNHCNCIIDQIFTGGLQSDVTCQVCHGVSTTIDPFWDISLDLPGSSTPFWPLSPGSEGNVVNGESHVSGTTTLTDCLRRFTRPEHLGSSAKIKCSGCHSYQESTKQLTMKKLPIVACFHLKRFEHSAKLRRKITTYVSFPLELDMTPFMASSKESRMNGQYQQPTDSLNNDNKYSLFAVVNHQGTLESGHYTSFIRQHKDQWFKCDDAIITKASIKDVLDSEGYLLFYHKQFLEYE
Procedure, shortened: as §1

USP24 = USP24 (UniProt Q9UPU5)
Sequence of USP24 (Q9UPU5 whole entry): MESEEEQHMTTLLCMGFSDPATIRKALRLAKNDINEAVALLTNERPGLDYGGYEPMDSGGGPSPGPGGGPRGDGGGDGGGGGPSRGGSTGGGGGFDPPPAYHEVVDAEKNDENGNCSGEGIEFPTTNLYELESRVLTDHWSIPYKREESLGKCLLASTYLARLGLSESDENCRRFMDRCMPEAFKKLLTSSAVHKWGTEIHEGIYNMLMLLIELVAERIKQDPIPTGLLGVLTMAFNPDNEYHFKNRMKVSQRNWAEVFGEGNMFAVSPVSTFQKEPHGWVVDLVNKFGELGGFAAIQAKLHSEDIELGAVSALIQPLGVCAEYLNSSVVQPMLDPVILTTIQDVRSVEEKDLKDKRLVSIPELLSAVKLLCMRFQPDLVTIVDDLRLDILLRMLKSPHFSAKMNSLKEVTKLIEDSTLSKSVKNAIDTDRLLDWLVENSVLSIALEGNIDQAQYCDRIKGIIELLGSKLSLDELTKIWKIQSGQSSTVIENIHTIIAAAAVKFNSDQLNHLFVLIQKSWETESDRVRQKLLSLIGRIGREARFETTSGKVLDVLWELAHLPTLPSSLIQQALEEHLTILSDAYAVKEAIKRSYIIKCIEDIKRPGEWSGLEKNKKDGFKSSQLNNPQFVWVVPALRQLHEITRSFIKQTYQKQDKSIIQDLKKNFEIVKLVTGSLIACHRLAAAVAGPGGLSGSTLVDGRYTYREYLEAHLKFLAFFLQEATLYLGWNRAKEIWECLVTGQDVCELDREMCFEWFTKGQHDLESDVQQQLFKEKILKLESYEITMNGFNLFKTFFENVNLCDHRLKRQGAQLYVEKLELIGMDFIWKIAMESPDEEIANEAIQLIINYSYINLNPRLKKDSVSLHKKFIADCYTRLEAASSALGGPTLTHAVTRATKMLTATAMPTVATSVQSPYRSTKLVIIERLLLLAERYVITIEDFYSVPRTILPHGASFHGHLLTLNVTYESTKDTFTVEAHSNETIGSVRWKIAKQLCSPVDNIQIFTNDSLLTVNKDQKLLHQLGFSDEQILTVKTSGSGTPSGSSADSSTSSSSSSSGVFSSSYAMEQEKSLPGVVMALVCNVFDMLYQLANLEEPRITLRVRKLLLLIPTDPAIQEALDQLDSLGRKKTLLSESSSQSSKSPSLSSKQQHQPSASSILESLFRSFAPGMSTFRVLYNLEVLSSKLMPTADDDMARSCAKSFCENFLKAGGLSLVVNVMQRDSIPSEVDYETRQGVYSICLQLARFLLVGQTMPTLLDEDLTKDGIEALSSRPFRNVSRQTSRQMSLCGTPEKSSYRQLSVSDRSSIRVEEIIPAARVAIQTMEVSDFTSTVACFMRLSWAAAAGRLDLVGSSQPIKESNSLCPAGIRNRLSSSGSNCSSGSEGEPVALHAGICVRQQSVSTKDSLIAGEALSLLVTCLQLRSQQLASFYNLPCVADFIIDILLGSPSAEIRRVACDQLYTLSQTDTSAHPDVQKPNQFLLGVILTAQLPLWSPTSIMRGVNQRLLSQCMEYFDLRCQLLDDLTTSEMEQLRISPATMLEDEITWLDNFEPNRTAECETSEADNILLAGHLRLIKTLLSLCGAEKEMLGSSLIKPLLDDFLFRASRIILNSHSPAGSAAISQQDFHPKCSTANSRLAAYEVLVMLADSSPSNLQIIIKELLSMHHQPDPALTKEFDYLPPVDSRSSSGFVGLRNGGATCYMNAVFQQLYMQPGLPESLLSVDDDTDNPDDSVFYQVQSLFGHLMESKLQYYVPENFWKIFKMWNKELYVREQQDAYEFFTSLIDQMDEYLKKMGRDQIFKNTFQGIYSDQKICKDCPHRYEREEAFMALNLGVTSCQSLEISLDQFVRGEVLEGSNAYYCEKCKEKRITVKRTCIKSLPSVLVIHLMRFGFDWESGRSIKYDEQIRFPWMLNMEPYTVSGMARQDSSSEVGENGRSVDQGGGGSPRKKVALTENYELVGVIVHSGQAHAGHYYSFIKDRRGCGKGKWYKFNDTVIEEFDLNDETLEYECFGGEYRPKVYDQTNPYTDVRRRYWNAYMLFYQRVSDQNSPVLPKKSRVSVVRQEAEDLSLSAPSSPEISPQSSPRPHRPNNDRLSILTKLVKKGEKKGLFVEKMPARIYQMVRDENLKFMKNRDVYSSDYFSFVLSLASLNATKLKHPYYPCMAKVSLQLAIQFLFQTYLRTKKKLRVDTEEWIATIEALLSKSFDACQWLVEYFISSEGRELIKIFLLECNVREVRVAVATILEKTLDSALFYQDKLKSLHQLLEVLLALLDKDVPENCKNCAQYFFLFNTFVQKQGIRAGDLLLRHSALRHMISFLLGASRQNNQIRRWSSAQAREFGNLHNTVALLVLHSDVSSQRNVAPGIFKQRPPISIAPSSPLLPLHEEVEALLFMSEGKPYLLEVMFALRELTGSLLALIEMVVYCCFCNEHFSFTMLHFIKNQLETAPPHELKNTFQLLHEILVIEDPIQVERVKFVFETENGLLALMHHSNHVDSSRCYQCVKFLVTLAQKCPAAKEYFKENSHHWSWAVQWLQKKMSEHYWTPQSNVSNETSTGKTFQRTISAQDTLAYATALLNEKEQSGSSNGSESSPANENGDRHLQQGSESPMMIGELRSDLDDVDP
Procedure, shortened: as §1

USP25 = biological target: T3, USP25 (UniProt Q9UHP3)
T3 sequence (whole entry): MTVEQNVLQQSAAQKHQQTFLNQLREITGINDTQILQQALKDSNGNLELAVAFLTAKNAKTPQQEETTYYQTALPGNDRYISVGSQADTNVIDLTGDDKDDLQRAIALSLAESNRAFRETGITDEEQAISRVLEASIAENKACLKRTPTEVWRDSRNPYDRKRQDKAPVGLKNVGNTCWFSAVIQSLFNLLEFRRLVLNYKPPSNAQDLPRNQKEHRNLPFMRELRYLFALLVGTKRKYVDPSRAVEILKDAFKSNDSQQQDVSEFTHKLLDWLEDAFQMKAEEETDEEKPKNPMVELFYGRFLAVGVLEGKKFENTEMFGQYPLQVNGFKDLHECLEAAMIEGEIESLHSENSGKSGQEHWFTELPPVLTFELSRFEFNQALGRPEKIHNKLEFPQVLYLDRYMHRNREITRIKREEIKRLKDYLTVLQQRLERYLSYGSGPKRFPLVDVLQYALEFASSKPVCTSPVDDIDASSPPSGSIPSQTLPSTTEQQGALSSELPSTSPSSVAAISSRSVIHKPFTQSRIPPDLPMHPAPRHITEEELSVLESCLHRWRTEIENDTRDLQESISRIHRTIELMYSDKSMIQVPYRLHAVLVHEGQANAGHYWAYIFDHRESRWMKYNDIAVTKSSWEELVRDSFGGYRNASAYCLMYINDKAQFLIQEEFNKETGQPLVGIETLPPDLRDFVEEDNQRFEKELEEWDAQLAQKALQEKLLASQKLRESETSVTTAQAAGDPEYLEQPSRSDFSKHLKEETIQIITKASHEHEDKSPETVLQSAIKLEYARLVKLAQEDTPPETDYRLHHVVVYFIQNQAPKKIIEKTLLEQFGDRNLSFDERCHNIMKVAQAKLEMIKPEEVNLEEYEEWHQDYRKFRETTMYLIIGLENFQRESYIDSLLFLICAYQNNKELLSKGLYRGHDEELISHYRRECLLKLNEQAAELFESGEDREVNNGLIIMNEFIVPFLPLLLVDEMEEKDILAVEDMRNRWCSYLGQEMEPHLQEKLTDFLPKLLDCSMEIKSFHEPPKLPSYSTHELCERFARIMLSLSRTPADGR
Procedure, shortened: as §1

USP28 = biological target: T4, USP28 (UniProt Q96RU2)
T4 sequence (whole entry): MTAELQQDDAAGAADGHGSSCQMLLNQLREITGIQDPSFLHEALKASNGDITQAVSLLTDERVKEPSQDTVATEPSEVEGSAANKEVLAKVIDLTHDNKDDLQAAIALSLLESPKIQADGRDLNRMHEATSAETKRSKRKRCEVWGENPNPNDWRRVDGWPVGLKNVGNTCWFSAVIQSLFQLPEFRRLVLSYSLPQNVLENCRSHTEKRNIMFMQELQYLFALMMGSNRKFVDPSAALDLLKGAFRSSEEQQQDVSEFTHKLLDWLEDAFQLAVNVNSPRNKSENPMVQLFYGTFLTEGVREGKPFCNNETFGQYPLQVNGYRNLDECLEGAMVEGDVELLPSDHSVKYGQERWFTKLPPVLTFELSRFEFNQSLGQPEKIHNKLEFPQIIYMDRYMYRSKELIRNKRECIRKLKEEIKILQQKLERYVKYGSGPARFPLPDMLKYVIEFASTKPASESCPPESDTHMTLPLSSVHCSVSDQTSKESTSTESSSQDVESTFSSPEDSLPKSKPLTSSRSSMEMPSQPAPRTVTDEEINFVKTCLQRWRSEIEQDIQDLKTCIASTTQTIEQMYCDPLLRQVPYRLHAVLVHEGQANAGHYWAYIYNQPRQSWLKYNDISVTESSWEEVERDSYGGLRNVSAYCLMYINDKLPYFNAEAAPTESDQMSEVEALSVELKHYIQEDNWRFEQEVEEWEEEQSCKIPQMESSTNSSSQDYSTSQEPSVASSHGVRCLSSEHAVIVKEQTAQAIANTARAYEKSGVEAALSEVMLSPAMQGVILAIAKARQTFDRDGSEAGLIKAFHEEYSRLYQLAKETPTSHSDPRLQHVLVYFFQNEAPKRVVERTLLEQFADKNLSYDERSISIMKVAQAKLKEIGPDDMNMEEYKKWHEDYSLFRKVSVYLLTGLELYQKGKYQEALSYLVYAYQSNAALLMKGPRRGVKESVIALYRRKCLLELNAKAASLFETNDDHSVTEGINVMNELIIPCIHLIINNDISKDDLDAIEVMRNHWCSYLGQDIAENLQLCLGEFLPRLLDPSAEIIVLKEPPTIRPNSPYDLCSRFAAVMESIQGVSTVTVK
Procedure, shortened: as §1

Measured: log2 ratio of Biotin-Ahx-Ub-VS probe labelling

Cc1cccnc1NC(=O)C1CCN(C(=O)CCl)CC1.Cl
inactive: USP19 -0.314 | USP22 0.169 | USP24 -0.409 | USP25 -0.184 | USP28 -0.564
